MITF primary: MITF inhibitors, primary screen, biochemical, AlphaScreen, human; AlphaScreen MITF homodimerization, bead proximity signal; inhibition, % at 2.6 µM; actives 0.91% (n = 650,000); AID 1259374, 2018; in the data active = inhibition above about 50%;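 also: 0% = vehicle wells with protein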
TEAD-YAP block: TEAD-YAP interaction inhibition, primary screen, TEAD-YAP interaction inhibitor project, luminescence, HEK-TIYL cells | TEAD-Gal4/YAP UAS-luciferase luminescence | actives 1.4% (n = 640,000) | inhibition, % at 9.12 µM | AID 1259422, 2018; in the data active = inhibition above about 32%;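 also: 0% = median of test compound wells and 100% = reference inhibitor wells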
GPR151 activ: activators of human GPR151, primary screen, cell-based, PathHunter beta-arrestin, luminescence; G-protein coupled receptor 151 (Homo sapiens), Q8TDV0; PathHunter beta-arrestin GPR151 cells; activation, % at 11.2 µM; actives 1% (n = 650,000); AID 1508602, 2020; in the data active = activation above about 4.9%;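 also: 0% = median of compound wells and 100% = cells with positive control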
FBW7 act: FBW7 E3 ligase activators, primary screen, biochemical, AlphaScreen, human; F-box/WD repeat-containing protein 7 (Homo sapiens), Q969H0; AlphaScreen FBW7–phospho-cyclin E peptide binding, activator screen; normalized activity (activation), % at 26.1 µM; actives 0.13% (n = 650,000); in the data active = normalized activity above about 1.9%;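 also: purified mutant Fbw7 with reduced substrate affinity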
Target sequence (Q969H0 whole entry, looked up): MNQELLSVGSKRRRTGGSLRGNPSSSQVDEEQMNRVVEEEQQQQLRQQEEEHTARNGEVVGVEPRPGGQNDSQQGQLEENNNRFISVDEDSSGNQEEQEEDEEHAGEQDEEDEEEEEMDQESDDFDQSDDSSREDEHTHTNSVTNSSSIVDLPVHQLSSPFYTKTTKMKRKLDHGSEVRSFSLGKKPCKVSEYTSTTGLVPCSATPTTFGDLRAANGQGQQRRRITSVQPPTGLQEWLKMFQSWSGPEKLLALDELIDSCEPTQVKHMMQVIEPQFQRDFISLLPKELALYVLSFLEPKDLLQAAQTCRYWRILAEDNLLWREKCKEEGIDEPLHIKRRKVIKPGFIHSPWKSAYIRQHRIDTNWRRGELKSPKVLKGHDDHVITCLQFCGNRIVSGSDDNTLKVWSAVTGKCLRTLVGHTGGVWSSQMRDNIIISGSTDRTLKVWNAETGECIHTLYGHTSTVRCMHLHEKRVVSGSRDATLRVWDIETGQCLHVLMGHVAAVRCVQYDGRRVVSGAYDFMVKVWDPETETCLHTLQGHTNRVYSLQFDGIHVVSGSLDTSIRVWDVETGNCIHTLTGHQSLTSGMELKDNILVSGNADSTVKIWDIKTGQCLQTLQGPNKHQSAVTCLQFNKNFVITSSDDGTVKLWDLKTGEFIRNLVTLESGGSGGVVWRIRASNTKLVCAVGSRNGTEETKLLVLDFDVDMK
Active calls of the source: *; . = no result given; ! = not confirmed by another sample. An excerpt weighted towards active compounds, which were near 3.5% of everything screened.

SMILES	MITF primary	TEAD-YAP block	GPR151 activ	FBW7 act
O=C1NC(=S)N(c2ccccc2)C(=O)/C1=C\c1ccoc1	71*	3	1	0
COc1ccccc1CC(=O)N1CCc2ccccc2C1	7	8	1	0
CCCCOC(=O)c1ccc(NS(=O)(=O)CC)cc1	-20	-9	1	0
O=S(=O)(c1ccc(Cl)cc1)N1c2ccccc2Sc2ccc(C(F)(F)F)cc21	-2	2	0	0
O=C(Nc1cccc(OC(=O)c2ccc(Cl)cc2)c1)c1ccc([N+](=O)[O-])cc1	-14	32*	1	0
CC1(C(=O)O)NCCc2cc(O)c(O)cc21 (stereo not drawn)	66*	.	0	0
C=CCNC(=S)NNc1nc(N2CCCC2)nc(N2CCCC2)n1	3	7	0	0
CCc1cccc2c(C(C)=O)cn(CC(=O)N3CCc4ccccc4C3)c12	11	5	-1	0
COc1ccc(C2CNC(=O)C2)cc1OC1CCCC1 (stereo not drawn)	4	33*!	-1	0
CCOC(=O)c1c(NC(=O)CSc2nnc(CNC(=O)c3cccc(OC)c3)n2C2CCCCC2)sc2c1CCCC2	-15	-2	0	0
CCSc1ncc(Cl)c(C(=O)N2CCN(c3ccccc3OC)CC2)n1	9	60*	1	0
O=C(Nc1cc(-c2ccncc2)ccc1O)C1COc2cc3ccccc3cc2O1 (stereo not drawn)	12	-3	1	0
CCNc1cc(N2CCC3(CC2)OCCO3)c2noc3c2c1C(=O)c1ccccc1-3	21	39*	1	-1
CC(C)CC(C(=O)O)N1C(=O)/C(=C\c2ccco2)SC1=S (stereo not drawn)	58*	-1	0	-1
Cc1csc(N/N=C\c2ccccn2)n1	16	79*	-7	-2
COCCCNC(=O)CN(c1cc(Cl)c(Cl)cc1Cl)S(C)(=O)=O	-1	-9	2	0
COc1cccc(C(=O)CC(=O)C(=O)Nc2ccc(Br)cc2F)c1	-14	-16	2	0
O=C(Cc1ccccc1F)Nc1ccc2c(c1)CN(C(=O)c1csnn1)CC2	-10	-10	-2	0
Cc1cc(C(=O)COC(=O)c2ccccc2Br)c(C)n1CC1CCCO1 (stereo not drawn)	0	92*	-6	0
O=C1/C(=C/c2cccnc2)CCC/C1=C\c1cccnc1	-17	87*	0	0
O=C(N/N=C/c1ccc(O)cc1O)c1ccc(-c2ccccc2)cc1	6	45*	0	0
C/C(N)=C(/C#N)C(=O)COC(=O)c1ccc(C)c(S(=O)(=O)N2CCOCC2)c1	-2	3	-1	0
CCCn1cnc2sc(C(=O)Nc3c(C)cc(Br)cc3C)c(C)c2c1=O	7	9	-1	0
Cc1cc(C)c(C(=O)N2CCC[C@@H]3CN(Cc4ccsc4)CC[C@H]32)[nH]1	8	14	0	0
COc1ccc2cc3c(N)nn(C(=O)c4cccnc4)c3nc2c1	-11	32*	0	0
SMILES	MITF primary	TEAD-YAP block	GPR151 activ	FBW7 act
O=C(Nc1ccccc1F)c1cnc2ccccn2c1=O	9	54*	-2	0
CC(C)(C)OC(=O)N/N=C/c1cccc(O)c1	3	84*	-4	0
COc1ccc(CN2CCc3cc(OC)c(OC)cc3C2)cc1	18	0	-1	1
CCn1nc(C)c(NC(=S)NC2CCCCC2)c1C	21	1	-1	0
CCC(C)(C)c1ccc(OCCCC[n+]2cccc(C)c2)c(C(C)(C)CC)c1	-22	85*	2	0
O=c1c(O[C@@H]2OC([C@H](O)CO)[C@H](O)[C@H]2O)c(-c2ccc(O)c(O)c2)oc2cc(O)cc(O)c12 (stereo partly drawn)	84*	-7	1	0
COc1ccc2cc3c(N)nn(C(=O)c4cccc(Cl)c4)c3nc2c1	-2	-2	-2	0
Cc1csc(NC(=O)CSc2nc(C)nc3sc(C)c(C)c23)n1	-2	7	3	0
C(=N\Nc1ccc2ccccc2n1)/c1cccs1	1	60*	-2	0
COc1ccc(S(=O)(=O)NCC2CCCN(Cc3ccncc3)C2)cc1 (stereo not drawn)	-4	6	1	0
CC(=O)Oc1ccc(C(=O)O/N=C(\N)c2cccnc2)cc1	3	35*	-8	0
O=C(c1ccco1)N1CCN(Cc2ccc(Br)cc2)CC1	-2	-2	2	0
COc1cc(OC)cc(C(=O)c2c(N)sc3c2CCCC3)c1	-11	3	0	0
CCOC(=O)C1=CS/C(=C2/C(=S)C(C)(C)N(C(=O)CC(C)C)c3ccc(OCC)cc32)S1	-4	7	0	0
c1coc(CN2CCN(Cc3ccncc3)CC2)c1	35	-12	1	0
COc1cc(NC(=S)NC(=O)c2c(OC)cccc2OC)ccc1NC(=O)C(C)C	-2	11	1	0
COc1ccc(C2CC(=O)n3c(nc4ccccc43)S2)cc1 (stereo not drawn)	-11	80*	2	0
CCOC(=O)c1c(-c2ccccc2)oc2ccc(NS(=O)(=O)c3ccc(OC)cc3)cc12	-4	57*	4	0
CCOC(=O)c1sc2ncnc(Nc3ccc(C)cc3C)c2c1C	4	55*	0	0
CCC(C)N(CC(=O)Nc1cccc(C)c1C)C(=O)CCl (stereo not drawn)	-14	69*	0	0
COC(=O)c1c(NC(=O)c2cc3ccccc3c(=O)o2)sc2c1CCC(C)C2 (stereo not drawn)	0	-10	0	0
CC(C)(C)c1ccc(C2NC(=O)c3ccccc3N2)cc1 (stereo not drawn)	8	48*	0	0
CCN(CC)c1ccc(NC(=O)c2ccc3c4c(cccc24)CC3)cc1	10	51*	0	0
CCOC(=O)C1CCN(Cc2ccc(OC)cc2OC)CC1	24	6	2	0
C=CCn1c(SCc2cccc(C)c2)nc2c1c(=O)[nH]c(=O)n2C	-7	45*	-1	0
SMILES	MITF primary	TEAD-YAP block	GPR151 activ	FBW7 act
CCOc1ccc(Nc2nc(N3CCOCC3)c3ccccc3n2)cc1	-1	23	1	0
CC(=O)NC(c1cccc([N+](=O)[O-])c1)c1ccc2cccnc2c1O (stereo not drawn)	74*	83*	0	-2
CC(C)n1c(Nc2ccncn2)nc2c(NCc3cccc(C(F)(F)F)c3)ncnc21	-6	1	0	0
O=C(O)COc1cc([N+](=O)[O-])cc2cccnc12	16	-4	3	-1
O=C(Nc1ccccc1F)c1cc(F)ccc1[N+](=O)[O-]	10	56*	0	0
COc1cccc(S(=O)(=O)N2CCc3nc(C)nc(N4CCCCC4)c3C2)c1	-1	3	2	0
Cc1noc(C)c1CN1C(=O)NC(C)(c2ccc3c(c2)OCO3)C1=O (stereo not drawn)	-1	0	0	0
